The source of these data is PubChem BioAssay (Tox21).

Experiment [1] concerns the target Aryl hydrocarbon receptor (Homo sapiens) (UniProt P35869). As to the kind of experiment: qHTS assay to identify small molecule that activate the aryl hydrocarbon receptor (AhR) signaling pathway (AID 743085).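 For activation: HG2L7.5c1 human HepG2 liver cells with stably integrated DRE-driven firefly reporter; series mostly up to about 70 µM.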 Note: nearly all actives have a fitted effect of over 15% in size. Note: potency is the fitted concentration of half-maximal effect. In outline: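 Measured in HG2L7.5c1 cells: CellTiter-Fluor signal (30 min incubation, 37C) for viability, then luciferase luminescence (30 min, room temperature). Compound contact time was 24 h at 37C, following a 5 h pre-incubation.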
On the technique in general: qHTS replaces the single test concentration by a dilution series.

Experiment [2] is described as follows: qHTS assay to identify small molecule that activate the aryl hydrocarbon receptor (AhR) signaling pathway - cell viability counter screen (AID 743086).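 Note: HepG2 liver cells carrying the AhR DRE luciferase reporter; series mostly up to about 70 µM; nearly all actives have a fitted effect of over 45% in size.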 In outline: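 HepG2-AhR-luc (HG2L7.5c1) cells, 4000/well, were preincubated 5 h at 37C, exposed to compound in qHTS format for 24 hr at 37C, then given CellTiter-Fluor for 30 min; viability was read as fluorescence in the reporter wells.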

Experiment [3] can be described thus: qHTS assay to identify small molecule antagonists of the peroxisome proliferator-activated receptor gamma (PPARg) signaling pathway - cell viability counter screen (AID 743194). Note: nearly all actives have a fitted effect of over 55% in size. In outline:
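PPARg-UAS-bla HEK293H cells were plated, rested 5 h at 37 C, then treated with compounds plus rosiglitazone (50 nM final) for 17 h at 37 C; viability was then read by CellTiter-Glo luminescence after 30 min at room temperature.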

Experiment [4] can be described thus: qHTS assay for small molecule agonists of the antioxidant response element (ARE) signaling pathway (AID 743202; active = well fitted activation curve with a large enough effect in the signal ratio in the repeat runs, not every such curve was filed as active; the % refers to the signal ratio; note: potency is the fitted concentration of half-maximal effect). In outline:
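Compounds delivered in DMSO to ARE-bla HepG2 cells (2,000 cells/well, pre-incubated 5 h) and left 16 h at 37 C. LiveBLAzer B/G FRET substrate then added for 2 h at RT before fluorescence reading.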

Experiment [5] can be described thus: qHTS assay for small molecule agonists of the antioxidant response element (ARE) signaling pathway - cell viability counter screen (AID 743203; calls by dose curve; note: nearly all actives have a fitted effect of over 55% in size; note: potency is the fitted concentration of half-maximal effect). In outline:
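Cells (ARE-bla HepG2, 2,000/well) receive DMSO-dissolved compounds after a 5 hrs rest. Plates incubate 16 hrs at 37C/5% CO2. CellTiter-Glo luminescence is then recorded after 30 min at room temperature.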

The nature of experiment [6]: qHTS assay for small molecule activators of the heat shock response signaling pathway (AID 743210; active = well fitted activation curve with a large enough effect in the signal ratio in the repeat runs, with a control signal flat, not every such curve was filed as active; the % refers to the signal ratio; note: series mostly up to about 63 µM). In outline: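 Reporter gene assay: HeLa cells stably bearing an HSE-bla construct, compound treatment 5 h at 37 C, LiveBLAzer substrate 2.5 h at RT, fluorescence intensity.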
Experiment [7] addresses Peroxisome proliferator-activated receptor delta (Homo sapiens) (UniProt Q03181). As to the kind of experiment: qHTS assay to identify small molecule antagonists of the peroxisome proliferator-activated receptor delta (PPARd) signaling pathway (AID 743215; active = well fitted inhibition curve with a large enough effect in the signal ratio in the repeat runs, not every such curve was filed as active; the % refers to the signal ratio;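 note: cells stimulated with agonist L165041 at 300 nM final during compound exposure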; note: potency is the fitted concentration of half-maximal effect). In outline:
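Antagonist-mode beta-lactamase reporter screen: HEK293H cells with UAS-bla under PPARd control, stimulated by 300 nM L165041 (final) alongside test compound for 17 h at 37 C, then FRET fluorescence after 2 h substrate incubation.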

A short description of experiment [8]: qHTS assay to identify small molecule agonists of the farnesoid-X-receptor (FXR) signaling pathway - cell viability counter screen (AID 743218). Note: nearly all actives have a fitted effect of over 45% in size. Note: potency is the fitted concentration of half-maximal effect. In outline: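 In GeneBLAzer FXR-UAS-bla HEK 293T cells, compounds act for 16 h at 37 C. Cell viability is then scored in the reporter wells by CellTiter-Glo, 30 min at RT, luminescence.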
Experiment [9] deals with Bile acid receptor (Homo sapiens) (UniProt Q96RI1). Put plainly: qHTS assay to identify small molecule agonists of the farnesoid-X-receptor (FXR) signaling pathway (AID 743220; active = well fitted activation curve with a large enough effect in the signal ratio in the repeat runs, not every such curve was filed as active; the % refers to the signal ratio). In outline:
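Beta-lactamase reporter under UAS control in GeneBLAzer FXR HEK 293T cells (5000/well) measured with LiveBLAzer FRET substrate after 2 h at room temperature. Compound exposure lasted 16 h at 37C.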

Experiment [10] is described as follows: qHTS assay to identify small molecule antagonists of the farnesoid-X-receptor (FXR) signaling pathway - cell viability counter screen (AID 743221; active = well fitted cell-killing curve with a large enough effect in the repeat runs, not every such curve was filed as active; note: nearly all actives have a fitted effect of over 50% in size; note: potency is the fitted concentration of half-maximal effect). In outline: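 Compound effects on cell number were measured as CellTiter-Glo luminescence in HEK 293T cells expressing FXR-UAS-bla, after 16 h at 37 C with 50 uM CDCA (final).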
Experiment [11] concerns the target Vitamin D3 receptor (Homo sapiens) (UniProt P11473). As to the kind of experiment: qHTS assay to identify small molecule agonists of the vitamin D receptor (VDR) signaling pathway (AID 743222; calls by dose curve). In outline: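 Agonist activity measured in VDR-bla reporter cells. Exposure 16 h, 37C, 5% CO2; detection by B/G FRET substrate, 2 h RT.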
Experiment [12] is described as follows: qHTS assay to identify aromatase inhibitors - cell viability counter screen (AID 743084).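 Note: cells stimulated with testosterone during compound exposure; nearly all actives have a fitted effect of over 55% in size.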 Note: potency is the fitted concentration of half-maximal effect.
Experiment [13] can be described thus: qHTS assay for small molecule activators of the heat shock response signaling pathway - cell viability counter screen (AID 743209). Note: nearly all actives have a fitted effect of over 50% in size. Note: potency is the fitted concentration of half-maximal effect. In outline: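 Quantitative HTS format, Tox21 10K library. HeLa cells carrying an HSE-driven beta-lactamase reporter were treated 5 h at 37 C, then assessed for viability by CellTiter-Glo luminescence.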
Experiment [14] is described as follows: qHTS assay to identify small molecule agonists of the peroxisome proliferator-activated receptor delta (PPARd) signaling pathway - cell viability counter screen (AID 743211). Note: nearly all actives have a fitted effect of over 55% in size. Note: potency is the fitted concentration of half-maximal effect. In outline:
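Following 5 h plating at 37 C and 5% CO2, PPARd UAS-bla HEK293H cells took up test compounds for 17 h. Viability was quantified by luminescence 30 min after CellTiter-Glo addition at room temperature.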

The target in experiment [15] is Peroxisome proliferator-activated receptor delta (Homo sapiens) (UniProt Q03181). Put plainly: qHTS assay to identify small molecule agonists of the peroxisome proliferator-activated receptor delta (PPARd) signaling pathway (AID 743212; calls by dose curve). In outline:
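A PPARd-bla HEK293H line with beta-lactamase under an Upstream Activator Sequence is treated with compounds at 37 C. Substrate loading for 2 h at room temperature precedes the fluorescence measurement.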

Experiment [16] deals with Peroxisome proliferator-activated receptor gamma (Homo sapiens) (UniProt P37231). Put plainly: qHTS assay to identify small molecule agonists of the peroxisome proliferator-activated receptor gamma (PPARg) signaling pathway (AID 743094; active = well fitted activation curve with a large enough effect in the signal ratio in the repeat runs, not every such curve was filed as active; the % refers to the signal ratio; note: potency is the fitted concentration of half-maximal effect). In outline:
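Stably transfected HEK293H cells (GeneBLAzer PPARg UAS-bla) were incubated with test substances for 17 h at 37C after a 5 h pre-incubation; beta-lactamase activity was then detected by FRET substrate fluorescence.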

Experiment [17] is described as follows: qHTS assay to identify small molecule antagonists of the peroxisome proliferator-activated receptor delta (PPARd) signaling pathway - cell viability counter screen (AID 743213). Note: nearly all actives have a fitted effect of over 50% in size. Note: potency is the fitted concentration of half-maximal effect. In outline:
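PPARd-bla HEK293H cells (3000/well) got compound plus 300 nM L165041 agonist for 17 h at 37 C. Viability in the same wells came from CellTiter-Glo luminescence after 30 min at room temperature.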

In experiment [18] the target is Bile acid receptor (Homo sapiens) (UniProt Q96RI1). As to the kind of experiment: qHTS assay to identify small molecule antagonists of the farnesoid-X-receptor (FXR) signaling pathway (AID 743217; active = well fitted inhibition curve with a large enough effect in the signal ratio in the repeat runs, not every such curve was filed as active; the % refers to the signal ratio). In outline:
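Beta-lactamase reporter under UAS control in HEK 293T cells; compound exposure 16 h at 37 °C in the presence of chenodeoxycholic acid (50 uM final); signal from B/G FRET substrate after 2 h at room temperature.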

Experiment [19] concerns the target Vitamin D3 receptor (Homo sapiens) (UniProt P11473). Put plainly: qHTS assay to identify small molecule antagonists of the vitamin D receptor (VDR) signaling pathway (AID 743223; active = well fitted inhibition curve with a large enough effect in the signal ratio in the repeat runs, not every such curve was filed as active; the % refers to the signal ratio). In outline: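 Beta-lactamase activity in VDR-bla cells is measured by FRET substrate fluorescence (2 h, room temperature) after cells spend 16 h at 37C with test compound and 3 nM final 1alpha,25-dihydroxyvitamin D3.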

Experiment [20] has as its target Peroxisome proliferator-activated receptor gamma (Homo sapiens) (UniProt P37231). Put plainly: qHTS assay to identify small molecule antagonists of the peroxisome proliferator-activated receptor gamma (PPARg) signaling pathway (AID 743191; calls by dose curve; note: nearly all actives have a fitted effect of over 30% in size; note: potency is the fitted concentration of half-maximal effect). In outline:
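GeneBLAzer PPARg UAS-bla HEK293H cells carrying a UAS-driven beta-lactamase reporter were plated at 3000 cells/well, preincubated 5 h at 37C, then given compound for 17 h at 37C; LiveBLAzer B/G FRET substrate was read after 1 h at room temperature.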

The structures appear in SMILES notation. Inconclusive results are not listed. Values without a mark were called inactive. Active and inactive are the calls of the source. Unless noted, calls come from the whole dose curve; as a rule, active = well fitted curve in the direction sought with a large enough effect in the repeat runs; inconclusive = weak or mixed curves; inactive = no such curve, though single readings can be large; an effect the other way counts as inactive or inconclusive.

Chain of Aryl hydrocarbon receptor (Homo sapiens) (P35869 whole entry, looked up): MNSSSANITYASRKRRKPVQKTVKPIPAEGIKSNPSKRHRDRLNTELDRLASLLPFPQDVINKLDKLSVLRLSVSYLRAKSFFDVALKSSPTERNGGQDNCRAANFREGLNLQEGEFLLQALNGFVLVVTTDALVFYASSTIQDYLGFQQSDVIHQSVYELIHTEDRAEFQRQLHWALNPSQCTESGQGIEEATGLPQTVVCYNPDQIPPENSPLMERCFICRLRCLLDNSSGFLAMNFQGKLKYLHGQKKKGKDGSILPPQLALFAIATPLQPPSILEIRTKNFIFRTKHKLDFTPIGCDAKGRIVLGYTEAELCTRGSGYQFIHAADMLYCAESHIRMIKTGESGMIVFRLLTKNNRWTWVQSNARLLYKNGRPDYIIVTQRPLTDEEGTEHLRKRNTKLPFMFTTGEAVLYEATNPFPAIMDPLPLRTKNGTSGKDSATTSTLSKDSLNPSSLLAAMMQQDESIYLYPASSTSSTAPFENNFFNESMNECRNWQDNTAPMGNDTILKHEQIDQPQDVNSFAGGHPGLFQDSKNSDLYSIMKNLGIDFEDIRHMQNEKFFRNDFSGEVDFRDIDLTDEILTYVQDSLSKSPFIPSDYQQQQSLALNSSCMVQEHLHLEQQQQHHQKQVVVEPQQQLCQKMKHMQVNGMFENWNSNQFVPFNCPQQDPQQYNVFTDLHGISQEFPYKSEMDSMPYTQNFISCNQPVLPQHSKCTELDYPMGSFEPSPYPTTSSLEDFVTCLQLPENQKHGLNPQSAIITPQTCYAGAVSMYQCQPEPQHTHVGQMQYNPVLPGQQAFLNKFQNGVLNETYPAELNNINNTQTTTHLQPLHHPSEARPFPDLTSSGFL
Chain of Bile acid receptor (Homo sapiens) (Q96RI1 whole entry, looked up): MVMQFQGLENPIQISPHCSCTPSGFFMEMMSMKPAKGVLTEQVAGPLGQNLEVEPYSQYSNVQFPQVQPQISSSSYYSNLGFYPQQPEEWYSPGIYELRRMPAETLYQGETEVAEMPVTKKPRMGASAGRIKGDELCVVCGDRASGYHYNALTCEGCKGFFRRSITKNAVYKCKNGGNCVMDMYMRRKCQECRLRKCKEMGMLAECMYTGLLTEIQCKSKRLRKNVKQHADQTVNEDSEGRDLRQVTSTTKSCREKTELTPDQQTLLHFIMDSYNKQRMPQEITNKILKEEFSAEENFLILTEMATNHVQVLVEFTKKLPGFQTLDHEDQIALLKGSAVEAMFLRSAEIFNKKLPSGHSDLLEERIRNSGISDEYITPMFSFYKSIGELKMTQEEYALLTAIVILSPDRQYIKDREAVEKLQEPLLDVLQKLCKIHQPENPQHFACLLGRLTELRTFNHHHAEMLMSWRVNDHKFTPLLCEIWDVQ
Chain of Vitamin D3 receptor (Homo sapiens) (P11473 whole entry, looked up): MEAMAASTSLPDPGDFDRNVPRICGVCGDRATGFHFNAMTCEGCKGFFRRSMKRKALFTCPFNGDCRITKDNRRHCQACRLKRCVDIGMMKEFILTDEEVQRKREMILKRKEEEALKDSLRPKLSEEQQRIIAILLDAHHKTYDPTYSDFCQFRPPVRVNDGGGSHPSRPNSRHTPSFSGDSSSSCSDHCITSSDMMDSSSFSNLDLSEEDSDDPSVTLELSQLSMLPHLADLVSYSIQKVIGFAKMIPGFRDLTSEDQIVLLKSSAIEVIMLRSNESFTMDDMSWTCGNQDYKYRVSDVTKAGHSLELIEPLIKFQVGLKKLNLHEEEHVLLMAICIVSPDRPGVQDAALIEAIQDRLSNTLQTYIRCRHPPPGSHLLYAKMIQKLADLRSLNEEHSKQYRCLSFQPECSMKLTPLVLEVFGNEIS
Chain of Peroxisome proliferator-activated receptor delta (Homo sapiens) (Q03181 whole entry, looked up): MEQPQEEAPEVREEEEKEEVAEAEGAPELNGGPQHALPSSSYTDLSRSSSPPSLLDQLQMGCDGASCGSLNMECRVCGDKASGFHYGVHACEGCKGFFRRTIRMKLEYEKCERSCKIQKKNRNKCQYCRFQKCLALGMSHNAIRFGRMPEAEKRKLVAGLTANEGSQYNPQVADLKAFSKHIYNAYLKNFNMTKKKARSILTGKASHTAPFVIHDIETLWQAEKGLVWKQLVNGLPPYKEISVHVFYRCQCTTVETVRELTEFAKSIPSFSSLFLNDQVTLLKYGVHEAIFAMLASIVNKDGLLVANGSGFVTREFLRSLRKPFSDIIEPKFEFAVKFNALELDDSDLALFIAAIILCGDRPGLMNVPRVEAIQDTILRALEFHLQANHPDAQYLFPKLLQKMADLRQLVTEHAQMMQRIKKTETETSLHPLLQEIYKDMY
Chain of Peroxisome proliferator-activated receptor gamma (Homo sapiens) (P37231 whole entry, looked up): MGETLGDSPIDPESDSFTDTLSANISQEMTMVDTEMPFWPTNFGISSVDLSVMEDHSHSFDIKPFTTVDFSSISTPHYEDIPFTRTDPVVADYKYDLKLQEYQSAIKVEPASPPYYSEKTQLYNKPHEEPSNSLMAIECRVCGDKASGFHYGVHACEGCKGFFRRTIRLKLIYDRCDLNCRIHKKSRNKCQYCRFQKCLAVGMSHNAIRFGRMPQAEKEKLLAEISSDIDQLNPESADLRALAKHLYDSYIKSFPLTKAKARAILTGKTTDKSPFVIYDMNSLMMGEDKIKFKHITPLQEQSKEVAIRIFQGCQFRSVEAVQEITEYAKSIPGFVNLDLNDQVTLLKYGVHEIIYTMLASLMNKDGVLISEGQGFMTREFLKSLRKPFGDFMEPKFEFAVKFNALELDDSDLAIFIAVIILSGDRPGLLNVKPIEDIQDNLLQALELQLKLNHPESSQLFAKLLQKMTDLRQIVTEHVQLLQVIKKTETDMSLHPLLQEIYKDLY

On to `COC1=C(OC)C(=O)C(CCCCCCCCCCO)=C(C)C1=O`, for which the Potency result in experiment [1], in [2], in [3], in experiment [4], in experiment [5] and in [6] was “inactive” in each case. Also, the Potency entry in experiment [8], in experiment [9], in [10] and in experiment [11] was “inactive” throughout. Also, the Potency in experiment [7] was 26.6 µM (active).
As to `CCCCCCCCCCCCOCCOCCOCCOCCOCCOCCOCCOCCOCCO`, the Potency entry in experiment [12], in [15] and in experiment [11] was “inactive” in each case. The Potency in experiment [13] is 29.8 µM (active); in [14] it was 33.5 µM (active); in experiment [10] it was 26.6 µM (active).
Regarding `CC1(C)CC(O)CC(C)(C)N1`, the Potency result in [12], in experiment [2], in experiment [16], in experiment [3], in [4] and in experiment [5] was “inactive” each time. The Potency result in experiment [13], in [15], in [17], in experiment [7], in experiment [8] and in experiment [10] was “inactive” each time. Also, the Potency entry in experiment [11] was “inactive”.
As to `CNc1ccc([N+](=O)[O-])cc1`, the Potency in experiment [12] is 34.4 µM (active); in [1], 54.6 µM (active); in experiment [13], 12.3 µM (active); in [8], 27.6 µM (active). The Potency entry in experiment [16], in experiment [3], in experiment [4], in experiment [17] and in experiment [10] was “inactive” throughout.
Consider `O=C1CCc2ccc(OCCCCN3CCN(c4cccc(Cl)c4Cl)CC3)cc2N1`, for which the Potency result in experiment [12], in experiment [1], in [2] and in [9] was “inactive” throughout. For the same compound, the Potency in experiment [5] was 16.8 µM (active); in experiment [13], 26.6 µM (active); in [14], 11.9 µM (active); in experiment [17] it was 13.3 µM (active); in experiment [8], 13.3 µM (active); in [10], 16.8 µM (active).
`CCn1c2ccccc2c2cc([N+](=O)[O-])ccc21`: the Potency entry in experiment [12], in experiment [2], in experiment [4], in experiment [5], in experiment [13] and in experiment [14] was “inactive” each time. In addition, the Potency entry in experiment [17], in experiment [8] and in [10] was “inactive” throughout.
With `S=C([S-])NCCNC(=S)[S-].S=C([S-])NCCNC(=S)[S-].[Mn+2].[Zn+2]`, the Potency result in experiment [12], in [1], in experiment [2], in experiment [13], in [14] and in [17] was “inactive” throughout. Moreover, the Potency entry in experiment [10] and in experiment [11] was “inactive” each time. In addition, the Potency in experiment [4] was 4.73 µM (active).
On to `OC12N=C(c3ccccc3)SC1Cc1cc(Cl)ccc12` (centres undefined), for which the Potency result in experiment [12], in experiment [16], in [5], in [13], in experiment [15] and in experiment [17] was “inactive” in each case. The Potency entry in experiment [7], in [18], in experiment [8], in [9], in experiment [10] and in experiment [11] was “inactive” each time. Besides, in experiment [19], the Potency result was “inactive”. Also, in [1], the Potency is 24.3 µM (active).
As to `CCc1oc2ccccc2c1C(=O)c1cc(I)c(O)c(I)c1`, the Potency entry in experiment [12], in experiment [2], in experiment [20], in experiment [13] and in [10] was “inactive” each time. Further, the Potency in experiment [16] is 0.952 µM (active); in [5] it was 26.6 µM (active).
`Cc1cc(C)c(/C=C2\C(=O)Nc3ccccc32)[nH]1`: the Potency result in experiment [12], in experiment [2], in [16], in experiment [3], in experiment [5] and in [13] was “inactive” throughout. Moreover, the Potency entry in [14], in experiment [17], in experiment [8] and in [10] was “inactive” in each case. Further, the Potency in experiment [7] is 15 µM (active).
Consider `COC(=O)C1=C(C)NC(C)=C(C(=O)OCCN2CCN(C(c3ccccc3)c3ccccc3)CC2)C1c1cccc([N+](=O)[O-])c1` (centres undefined), for which the Potency entry in experiment [12], in experiment [1], in experiment [3] and in experiment [13] was “inactive” in each case. Besides, the Potency in experiment [20] is 9.44 µM (active).
